# According to PubChem BioAssay AID624297 (National Center for Advancing Translational Sciences (NCATS), 2012):
# In all, about 340,000 compounds went through this assay and about 6,200 (1.8%) were called active. Inconclusive results (about 10%) are left out. Calls come from the whole dose curve; as a rule, active = well fitted activation curve with a large enough effect; inconclusive = small, poorly fitted or top-dose-only effect; inactive = no such curve, though single readings can be large or run the other way. The list comes from a sample in which actives are over-represented; it also holds similar structures and randomly drawn compounds. Entries that show only a call come without a potency.
# Test: A quantitative high throughput screen for small molecules that induce DNA re-replication in SW480 colon adenocarcinoma cells. Note: nearly all actives have a fitted effect of over 55% in size.
# Settings: Hoechst DNA content imaging, 48 h; series mostly up to 46.1 µM
# In short: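 250 cells/well; 23 nL cpd via pin tool; 48 hr, 37 C, 5% CO2; Hoechst 40 min; imager read of total nuclear intensity, ex 405/em 500-530 nm.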
# Potency is the fitted concentration of half-maximal effect.
row,Structure (SMILES),Potency
1,Cc1ccc(-n2[nH]c(C)c(/C=N/N3C(=O)c4cccc5cccc(c45)C3=O)c2=O)cc1,16.4 µM (active)
2,COc1ccc(C(=O)Nc2cccc(/C=C(/CCC(=O)O)c3nc4ccccc4s3)c2)cc1,inactive
3,CC(C(=O)N1CCc2ccccc21)N(C)CC(=O)Nc1ccc(F)cc1 (centres undefined),inactive
4,C/C(=N/OC(=O)c1c(-c2c(F)cccc2Cl)noc1C)c1cnccn1,inactive
5,COc1ccc(CCOC2OC(CO)C(OC(=O)/C=C/c3ccc(O)c(OC)c3)C(O[C@H]3O[C@@H](C)[C@H](O)[C@@H](O)[C@H]3O)C2O)cc1O (some centres undefined),inactive
6,COc1ccc(-c2ccc(Nc3ccc(S(=O)(=O)N4CCCC4)cc3)nn2)cc1OC,inactive
7,Cc1c(CC(=O)NCCCCCC(=O)O)c(=O)oc2cc3occ(-c4ccccc4)c3cc12,inactive
8,O=C(COC(=O)c1ccncc1)Nc1ccc2c(c1)OCO2,inactive
9,CN1C(=O)c2ccc(NC(=O)C3CCCCC3)cc2C1=O,16.4 µM (active)
10,CC1CCN(C2=NC(=O)/C(=C/c3ccc(O)cc3)S2)CC1,inactive
11,Cc1ccc(COC(=O)CN2C(=O)NC3(CCCC3)C2=O)cc1,inactive
12,CC(OC(=O)c1ccc([N+](=O)[O-])cc1)C(=O)NCC1CCCCC1 (centres undefined),inactive
13,CCN(c1ccccc1)S(=O)(=O)c1ccc(C(=O)Nc2ccccc2OC)cc1,inactive
14,CN(C)CCCn1c(N)c(C#N)c2nc(C#N)c(C#N)nc21,16.4 µM (active)
15,O=C(NNc1nc(N2CCCC2)nc(N2CCCC2)n1)c1ccccc1,inactive
16,COc1ccc(-c2cc(C(F)(F)F)nc(NCc3cccnc3)n2)cc1,inactive
17,CC1CCCCC12NC(=O)N(CC(=O)OCc1c(F)cccc1Cl)C2=O (centres undefined),inactive
18,COc1ccc(C(CNC(=O)c2cc(S(=O)(=O)Nc3cccc(C)c3)ccc2C)N2CCCC2)cc1 (centres undefined),inactive
19,Cc1csc(NC(=O)c2ccc(C)s2)n1,inactive
20,O=C(COc1ccc(Cl)cc1)NCCC1=CCCCC1,inactive

row,Structure (SMILES),Potency
1,O=C(c1cnccn1)N1CCN(S(=O)(=O)c2cccc(Cl)c2)CC1,inactive
2,O=C(COC(=O)c1ccc(F)cc1)Nc1ccc2c(c1)OCO2,inactive
3,CCOc1ccc(C2C(C(=O)NC)=C(C)Nc3nc4ccccc4n32)cc1OC (centres undefined),inactive
4,O=C(CNS(=O)(=O)c1ccc2c(c1)OCCCO2)N1CCN(c2ccc(F)cc2)CC1,inactive
5,COc1cccc(CNc2nc(C(F)(F)F)nc3ccccc23)c1,inactive
6,COc1ccc(CCNC(=O)COC(=O)c2cc(=O)c3ccccc3o2)cc1,inactive
7,O=C(NCC(c1cccs1)N1CCOCC1)c1cc(-c2ccccn2)nc2ccccc12 (centres undefined),inactive
8,COc1ccc(N=C(C)c2sc3ccccc3c2O)cc1,inactive
9,CC(C)(C)c1cc(C(=O)NN)n(Cc2ccc(Cl)cc2Cl)n1,11.6 µM (active)
10,CC(C)N(C(=O)[C@H]1C[C@H](CC(=O)NC(C)(C)C)C(=O)N2CCc3c([nH]c4ccc(Cl)cc34)[C@]12C)C(C)C,inactive
11,CSc1ncccc1C(=O)Nc1cccc(S(=O)(=O)N2CCOCC2)c1,inactive
12,CC(C(=O)NC1CCS(=O)(=O)C1)N1C(=O)/C(=C/c2ccc(Cl)cc2)SC1=S (centres undefined),inactive
13,CCCSc1nc2sc3c(c2c(=O)n1-c1ccc(OC)cc1)CCN(C)C3,1.84 µM (active)
14,CC1CCC(NC(=O)C2c3ccccc3C(=O)N2Cc2ccc3c(c2)OCO3)CC1 (centres undefined),inactive
15,FC(F)(F)c1cnc(Oc2ccccc2-c2nnc(-c3ccc(Cl)cc3)o2)c(Cl)c1,inactive
16,Cc1nn(-c2ccc(F)cc2)c(Cl)c1/C=C(/CCC(=O)O)c1nc2ccccc2s1,inactive
17,COCCN(C(=O)C(C)N1C(=O)c2ccccc2C1=O)c1c(N)n(CC(C)C)c(=O)[nH]c1=O (centres undefined),inactive
18,CC(NC(=O)c1ccccc1)C(=O)OCC(=O)Nc1cccc(S(=O)(=O)N2CCCC2)c1 (centres undefined),inactive
19,O=C(Nc1ccccc1Cl)Nc1cccc2cccnc12,inactive
20,O=C(CCc1nc2ccccc2c(=O)[nH]1)OCC(=O)c1cccc(Cl)c1,inactive

row,Structure (SMILES),Potency
1,N=C1c2ccccc2-c2ccccc21,inactive
2,CCN(CC)c1ccc(C(=O)N/N=C/c2ccc(N3CCOCC3)cc2)cc1,18.4 µM (active)
3,CCN1C[C@@H]2[C@@H]3C(=O)N(Cc4ccccc4)C(=O)[C@@H]3[C@](C)(C1=O)N2C(=O)c1ccc(C(C)(C)C)cc1,inactive
4,Cc1cccc(CSc2nnc(NC(=O)CSc3nnc(C)s3)s2)c1,inactive
5,COc1ccc(CNC(=O)COC(=O)C(CCSC)N2C(=O)c3ccccc3C2=O)cc1 (centres undefined),inactive
6,CC[C@]12c3[nH]c4cc(CCC(=O)N(C)C)ccc4c3CCN1C(=O)[C@@H](CC(=O)NCc1ccco1)C[C@@H]2C(=O)N1CCN(C(=O)c2ccco2)CC1,inactive
7,O=C(NCC1CCCCC1)NCC1CCCCC1,inactive
8,CCOc1cc(-c2cc(-c3ccc(NC(C)=O)cc3)nc(N)c2C#N)ccc1O,inactive
9,CN(c1ccccc1)S(=O)(=O)c1ccc(C(=O)N2CCN(c3ccccc3Cl)CC2)cc1,inactive
10,CCOc1ccc(-n2c(O)c(/C=N/c3ccnn3Cc3ccncc3)c3ccccc3c2=O)cc1,20.6 µM (active)
11,Cn1nnnc1SCC(=O)Nc1cccc(S(=O)(=O)N2CCCCC2)c1,inactive
12,CCOc1ccc(/C=C(/C#N)c2nnc(N3CCOCC3)n2-c2ccccc2)cc1OC,inactive
13,O=C(c1[nH]ncc1-c1ccc(Cl)cc1)C1CO1 (centres undefined),16.4 µM (active)
14,CCCCN(Cc1ccccc1)C(=O)C1CCN(Cc2sccc2C)CC1,14.6 µM (active)
15,Cc1ccnc(NC(=O)c2ccco2)n1,inactive
16,CCC(=O)Nc1sc(C(=O)N2CCCCC2)c(C)c1C#N,inactive
17,Cc1cc(C(=O)OCC(=O)NCc2ccco2)c(C)n1-c1ccccc1,7.31 µM (active)
18,COc1ccc(C(=O)O)cc1S(=O)(=O)NC1CCN(Cc2ccccc2)CC1,inactive
19,O=C(/C(=C/c1cccc(Cl)c1)c1nc2ccccc2[nH]1)c1ccccc1,18.4 µM (active)
